Measured values published in PubChem BioAssay (Tox21).
Results filed as inconclusive are left out. The source made the active and inactive calls. Unless noted, the call rests on the fitted dose curve; in most records, active means well fitted curve in the direction sought with a large enough effect in the repeat runs; inconclusive means weak or mixed curves; inactive means no such curve, though single readings can be large; an effect the other way counts as inactive or inconclusive. Starred links: 1 amine or outer side, 2 acyl side, 3 side chain; linkers in the order of their positions; H or OH if unused. Positions of bridges follow the written chain, without caps; N, C: chain ends. Non-standard residues stand in square brackets, D forms with d. Residues, ends and D or L forms follow the SMILES beside them. *: point of attachment. X5 = NC1=N[C@@H]([C@H](N[*:1])C(=O)[*:2])C[C@H](O)N1; ΔAla(Z-3-ureido) = NC(=O)N/C=C(\N)C(=O)O; β3hOrn = NCCC[C@H](N)CC(=O)*; Dap = NC[C@H](N)C(=O)O

What was measured:
[1] = qHTS assay for small molecule agonists of the p53 signaling pathway (AID 651631; calls by dose curve; further: nearly all actives have a fitted effect of over 15% in size; further: potency means the concentration at half of the fitted maximal effect)
Procedure, shortened: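 HCT-116 cells carrying a beta-lactamase reporter under p53 response elements were dosed with compound for 16 h at 37 °C. LiveBLAzer B/G FRET substrate was then added for 2 h at room temperature, and fluorescence intensity was read to detect pathway agonism.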

[2] = qHTS assay for small molecules that induce genotoxicity in human embryonic kidney cells expressing luciferase-tagged ATAD5 (AID 651632); further: nearly all actives have a fitted effect of over 15% in size; further: potency means the concentration at half of the fitted maximal effect
Procedure, shortened: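 Quantitative HTS in HEK293T expressing luciferase-tagged ATAD5, whose levels rise upon DNA damage. Exposure ran 16 hr at 37C and 5% CO2, with luminescence read 30 min after Amplite addition at room temperature.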

[3] = qHTS assay for small molecule agonists of the p53 signaling pathway - cell viability (AID 651633; calls by dose curve; further: nearly all actives have a fitted effect of over 30% in size; further: potency means the concentration at half of the fitted maximal effect)
Procedure, shortened: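 Viability counter-read: CellTiter-Glo luminescence (30 min, room temperature) in the same p53RE-bla plates. These plates had been exposed to compounds for 16 h at 37 C.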

[4] = qHTS assay for small molecules that induce genotoxicity in human embryonic kidney cells expressing luciferase-tagged ATAD5 - cell viability (AID 651634; calls by dose curve; further: nearly all actives have a fitted effect of over 25% in size; further: potency means the concentration at half of the fitted maximal effect)
Procedure, shortened: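 After 15.5 hr incubation with compound at 37C, 5% CO2, HEK293T ATAD5-luciferase cells received CellTiter-Fluor reagent; fluorescence intensity was quantified following 30 min at 37C.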

[5] = qHTS assay to test for compound auto fluorescence at 590 nm (red) in HepG2 cells (AID 720674)
Procedure, shortened: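 1 hr compound incubation on HepG2 cells, 37 C, 5% CO2; plate read ex 540 nm / em 590 nm; intensities reported as Rose Bengal sodium equivalents.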

[6] = qHTS assay to test for compound auto fluorescence at 535 nm (green) in HepG2 cells (AID 720675)
[7] = qHTS assay to test for compound auto fluorescence at 460 nm (blue) in HEK293 cells (AID 720678)
Procedure, shortened: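 Cells were seeded and left to adhere for 4-5 hr at 37C. Compounds were then pin-transferred. After an overnight incubation at 37C under 5% CO2, intrinsic fluorescence at 405/460 nm was measured and referenced to triamterene.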

[8] = qHTS assay to test for compound auto fluorescence at 590 nm (red) in HEK293 cells (AID 720679)
Procedure, shortened: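 Each well held 2,000 HEK293 cells in medium containing 10% dialyzed FBS. Following 4-5 hr attachment at 37C, 23 nL test compound or DMSO was added; plates sat overnight, and red fluorescence (540/590nm) was recorded.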

[9] = qHTS assay for small molecule disruptors of the mitochondrial membrane potential - cell viability (AID 720634; calls by dose curve; further: nearly all actives have a fitted effect of over 20% in size; further: potency means the concentration at half of the fitted maximal effect)
Procedure, shortened: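 ATP-based luminescent viability readout (CellTiter-Glo, 30 min, room temperature) in HepG2 cells multiplexed with the m-MPI membrane potential dye; compound exposure lasted 1 hr at 37 C.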

[10] = qHTS assay for small molecule disruptors of the mitochondrial membrane potential (AID 720635); further: potency means the concentration at half of the fitted maximal effect
Procedure, shortened: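 Mitochondrial membrane potential tracked with Mito-MPS dye, red aggregates (ex 540/em 590 nm) against green monomers (ex 490/em 535 nm). Compound treatment 1 hr at 37C, dye 30 min in HepG2.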

Measured: Potency

CC[C@H]1OC(=O)[C@H](C)[C@@H](O[C@H]2C[C@@](C)(OC)[C@@H](O)[C@H](C)O2)[C@H](C)[C@@H](O[C@@H]2O[C@H](C)C[C@H](N(C)C)[C@H]2O)[C@](C)(O)C[C@@H](C)[C@@H]2N[C@@H](COCCOC)O[C@@H]([C@H]2C)[C@]1(C)O
not listed: [9] | [10]
inactive: all other assays above

CCCOc1ccc2nc(NC(=O)OC)sc2c1
active: [1] 1.5 µM | [2] 1.88 µM | [10] 7.5 µM
not listed: [4]
inactive: all other assays above

CC(=O)N(CC(C)C(=O)O)c1c(I)cc(I)c(N)c1I (stereo unspecified)
not listed: [9] | [10]
inactive: all other assays above

CNc1cc(OC)c(C(=O)N[C@H]2CCN(Cc3ccccc3)[C@H]2C)cc1Cl
not listed: [4] | [10]
inactive: all other assays above

C=CCNC1=C2C[C@@H](C)C[C@H](OC)[C@H](O)[C@@H](C)/C=C(\C)[C@H](OC(N)=O)[C@@H](OC)/C=C\C=C(/C)C(=O)NC(=CC1=O)C2=O
active: [1] 0.168 µM
not listed: [4] | [10]
inactive: all other assays above

CC(C)[C@@H](N)C(=O)O
not listed: [4] | [10]
inactive: all other assays above

Cc1nc(NS(=O)(=O)c2ccc(N)cc2)nc(C)c1Br
not listed: [4] | [10]
inactive: all other assays above

C#C[C@]1(OC(C)=O)CC[C@H]2[C@@H]3CCC4=CC(=O)CC[C@@H]4[C@H]3CC[C@@]21C
not listed: [4]
inactive: all other assays above

CN1C(=O)CN2CCc3ccccc3C2c2cc(Cl)ccc21 (stereo unspecified)
active: [1] 29.8 µM
not listed: [4]
inactive: all other assays above

CC[C@@]1(O)C(=O)OCc2c1cc1n(c2=O)Cc2cc3c([N+](=O)[O-])cccc3nc2-1
active: [1] 0.473 µM | [3] 0.473 µM
not listed: [4] | [10]
inactive: all other assays above

CCC(C)[C@@H](N)C(=O)O (stereo partly specified)
not listed: [4] | [10]
inactive: all other assays above

COC(=O)[C@H]1[C@H]2C[C@@H]3c4[nH]c5cc(OC)ccc5c4CCN3C[C@H]2C[C@@H](OC(=O)/C=C/c2cc(OC)c(OC)c(OC)c2)[C@@H]1OC
not listed: [4] | [8]
inactive: all other assays above

CCCCC(=O)O[C@H]1CC[C@H]2[C@@H]3CCc4cc(O)ccc4[C@H]3CC[C@]12C
active: [9] 29.8 µM | [10] 18.8 µM
not listed: [4] | [8]
inactive: all other assays above

O=C(O)[C@H](CC(=O)N1C[C@H]2CCCC[C@H]2C1)Cc1ccccc1
not listed: [9]
inactive: all other assays above

CCN(CC)CCOC(=O)c1cccnc1
not listed: [9] | [10]
inactive: all other assays above

CCCCCCCCCCCCCCCCCC(=O)[O][Al]
not listed: [4] | [10]
inactive: all other assays above

COC(=O)[C@@H](N)CS
not listed: [4] | [8]
inactive: all other assays above

C/C=C1\NC(=O)[C@H]2CSSCC/C=C/[C@H](CC(=O)N[C@H](C(C)C)C(=O)N2)OC(=O)C(C(C)C)NC1=O (stereo partly specified)
active: [1] 7.5 µM | [2] 0.0094 µM | [3] 1.5 µM | [4] 7.5 µM
inactive: [5] | [6] | [7] | [8]

O=[N+]([O-])c1ccc(Oc2ccc(N=C=S)cc2)cc1
active: [1] 13.3 µM | [10] 5.96 µM
not listed: [9]
inactive: all other assays above

CC(C(=O)O)c1ccc(N2Cc3ccccc3C2=O)cc1 (stereo unspecified)
active: [2] 0.596 µM
not listed: [9] | [10]
inactive: all other assays above

O=P(O)(O)C(Sc1ccc(Cl)cc1)P(=O)(O)O
not listed: [4] | [6] | [8]
inactive: all other assays above

O=C(CCCN1CCC(C(=O)c2ccc(F)cc2)CC1)c1ccc(F)cc1
not listed: [6] | [9]
inactive: all other assays above

COCC1=C(C(=O)OC(C)OC(=O)OC(C)C)N2C(=O)[C@@H](NC(=O)/C(=N\OC)c3csc(N)n3)[C@H]2SC1 (stereo partly specified)
not listed: [4]
inactive: all other assays above

CO[C@H]1C=CO[C@@]2(C)Oc3c(C)c(O)c4c(O)c(c5c(nc6cc(C)ccn65)c4c3C2=O)NC(=O)/C(C)=C\C=C[C@H](C)[C@H](O)[C@@H](C)[C@@H](O)[C@@H](C)[C@H](OC(C)=O)[C@@H]1C
not listed: [4] | [10]
inactive: all other assays above

NCCC[C@H](N)CC(=O)N[C@H]1CNC(=O)[C@H]([C@H]2C[C@H](O)NC(N)=N2)NC(=O)/C(=C/NC(N)=O)NC(=O)[C@H](CO)NC(=O)[C@H](CO)NC1=O (β3hOrn-[Dap]SS[ΔAla(Z-3-ureido)][X5]; lactam 1-C)
not listed: [4]
inactive: all other assays above

CCOC(=O)O[C@]1(C(=O)COC(=O)CC)CC[C@H]2[C@@H]3CCC4=CC(=O)C=C[C@]4(C)[C@H]3[C@@H](O)C[C@@]21C
not listed: [9] | [10]
inactive: all other assays above

CCOC(=O)c1cc(-c2ccccc2)nc2ccc(C)cc12
not listed: [4] | [10]
inactive: all other assays above

CCc1ccc(S(=O)(=O)O)cc1
not listed: [4] | [10]
inactive: all other assays above

COc1cc(S(C)=O)ccc1-c1nc2ncccc2[nH]1 (stereo unspecified)
not listed: [9]
inactive: all other assays above

O=C(CO)[C@@H](O)[C@H](O)[C@@H](O)C(=O)O
not listed: [4] | [10]
inactive: all other assays above

C=C[C@]1(C)C[C@@H](OC(=O)CO)[C@]2(C)[C@H](C)CC[C@]3(CCC(=O)[C@H]32)[C@@H](C)[C@@H]1O
not listed: [4]
inactive: all other assays above

CO[C@H]1[C@@H](O)[C@H](N)[C@@H](O[C@H]2O[C@H]([C@H](C)N)CC[C@H]2N)[C@H](O)[C@@H]1N(C)C(=O)CN
not listed: [4]
inactive: all other assays above

O=C(O)CCC/C=C\C[C@@H]1[C@@H](/C=C/[C@@H](O)COc2cccc(Cl)c2)[C@H](O)C[C@@H]1O
not listed: [9] | [10]
inactive: all other assays above

c1ccc2c(CCC3CCNCC3)c[nH]c2c1
not listed: [9] | [10]
inactive: all other assays above

N=C(N)c1ccc(OCCCOc2ccc(C(=N)N)cc2Br)c(Br)c1
not listed: [9]
inactive: all other assays above

CC1CC(OC(=O)C(O)c2ccccc2)CC(C)(C)C1 (stereo unspecified)
active: [10] 13.3 µM
not listed: [9]
inactive: all other assays above

O=C(O)c1cc2ccccc2c(Cc2c(O)c(C(=O)O)cc3ccccc23)c1O
not listed: [3] | [10]
inactive: all other assays above

CN(C)C=Nc1c(I)cc(I)c(CCC(=O)O)c1I
not listed: [2] | [10]
inactive: all other assays above

O=P(O)(O)OC(Cn1cncn1)(Cn1cncn1)c1ccc(F)cc1F
not listed: [2]
inactive: all other assays above

O=C(O)c1cc(O)c2c(c1)[O][Bi][O]2
not listed: [2] | [10]
inactive: all other assays above

CCC(=O)OCC(=O)[C@@]1(OC(=O)CC)[C@H](C)C[C@H]2[C@@H]3CCC4=CC(=O)C=C[C@]4(C)[C@@]3(F)[C@@H](O)C[C@@]21C
active: [10] 29.8 µM
not listed: [2]
inactive: all other assays above

C[Se]CCC(N)C(=O)O (stereo unspecified)
not listed: [2] | [8] | [10]
inactive: all other assays above

Nc1ncnc2c1ncn2[C@@H]1O[C@H](COP(=O)(O)OP(=O)(O)OP(=O)(O)O)[C@@H](O)[C@H]1O
active: [1] 26.6 µM | [9] 9.44 µM
not listed: [2] | [10]
inactive: all other assays above
